Data reported in the supplement of paper PMC11732987, “Enantioselective OTUD7B fragment discovery through chemoproteomics screening and high-throughput optimisation” (Communications Chemistry, 2025).

What was measured:
Assay in all cases: log2 ratio of Biotin-Ahx-Ub-VS probe labelling (fragment/DMSO); higher = less target engagement (more negative = stronger competition), active = hit call of the paper (q ≤ 0.05, log2 ratio ≤ -1)
Details in all cases: compound concentration: 200 uM; treatment time: 3 h
USP34 = USP34 (UniProt Q70CQ2)
USP34, sequence (Q70CQ2 whole entry, the tested form may be a part): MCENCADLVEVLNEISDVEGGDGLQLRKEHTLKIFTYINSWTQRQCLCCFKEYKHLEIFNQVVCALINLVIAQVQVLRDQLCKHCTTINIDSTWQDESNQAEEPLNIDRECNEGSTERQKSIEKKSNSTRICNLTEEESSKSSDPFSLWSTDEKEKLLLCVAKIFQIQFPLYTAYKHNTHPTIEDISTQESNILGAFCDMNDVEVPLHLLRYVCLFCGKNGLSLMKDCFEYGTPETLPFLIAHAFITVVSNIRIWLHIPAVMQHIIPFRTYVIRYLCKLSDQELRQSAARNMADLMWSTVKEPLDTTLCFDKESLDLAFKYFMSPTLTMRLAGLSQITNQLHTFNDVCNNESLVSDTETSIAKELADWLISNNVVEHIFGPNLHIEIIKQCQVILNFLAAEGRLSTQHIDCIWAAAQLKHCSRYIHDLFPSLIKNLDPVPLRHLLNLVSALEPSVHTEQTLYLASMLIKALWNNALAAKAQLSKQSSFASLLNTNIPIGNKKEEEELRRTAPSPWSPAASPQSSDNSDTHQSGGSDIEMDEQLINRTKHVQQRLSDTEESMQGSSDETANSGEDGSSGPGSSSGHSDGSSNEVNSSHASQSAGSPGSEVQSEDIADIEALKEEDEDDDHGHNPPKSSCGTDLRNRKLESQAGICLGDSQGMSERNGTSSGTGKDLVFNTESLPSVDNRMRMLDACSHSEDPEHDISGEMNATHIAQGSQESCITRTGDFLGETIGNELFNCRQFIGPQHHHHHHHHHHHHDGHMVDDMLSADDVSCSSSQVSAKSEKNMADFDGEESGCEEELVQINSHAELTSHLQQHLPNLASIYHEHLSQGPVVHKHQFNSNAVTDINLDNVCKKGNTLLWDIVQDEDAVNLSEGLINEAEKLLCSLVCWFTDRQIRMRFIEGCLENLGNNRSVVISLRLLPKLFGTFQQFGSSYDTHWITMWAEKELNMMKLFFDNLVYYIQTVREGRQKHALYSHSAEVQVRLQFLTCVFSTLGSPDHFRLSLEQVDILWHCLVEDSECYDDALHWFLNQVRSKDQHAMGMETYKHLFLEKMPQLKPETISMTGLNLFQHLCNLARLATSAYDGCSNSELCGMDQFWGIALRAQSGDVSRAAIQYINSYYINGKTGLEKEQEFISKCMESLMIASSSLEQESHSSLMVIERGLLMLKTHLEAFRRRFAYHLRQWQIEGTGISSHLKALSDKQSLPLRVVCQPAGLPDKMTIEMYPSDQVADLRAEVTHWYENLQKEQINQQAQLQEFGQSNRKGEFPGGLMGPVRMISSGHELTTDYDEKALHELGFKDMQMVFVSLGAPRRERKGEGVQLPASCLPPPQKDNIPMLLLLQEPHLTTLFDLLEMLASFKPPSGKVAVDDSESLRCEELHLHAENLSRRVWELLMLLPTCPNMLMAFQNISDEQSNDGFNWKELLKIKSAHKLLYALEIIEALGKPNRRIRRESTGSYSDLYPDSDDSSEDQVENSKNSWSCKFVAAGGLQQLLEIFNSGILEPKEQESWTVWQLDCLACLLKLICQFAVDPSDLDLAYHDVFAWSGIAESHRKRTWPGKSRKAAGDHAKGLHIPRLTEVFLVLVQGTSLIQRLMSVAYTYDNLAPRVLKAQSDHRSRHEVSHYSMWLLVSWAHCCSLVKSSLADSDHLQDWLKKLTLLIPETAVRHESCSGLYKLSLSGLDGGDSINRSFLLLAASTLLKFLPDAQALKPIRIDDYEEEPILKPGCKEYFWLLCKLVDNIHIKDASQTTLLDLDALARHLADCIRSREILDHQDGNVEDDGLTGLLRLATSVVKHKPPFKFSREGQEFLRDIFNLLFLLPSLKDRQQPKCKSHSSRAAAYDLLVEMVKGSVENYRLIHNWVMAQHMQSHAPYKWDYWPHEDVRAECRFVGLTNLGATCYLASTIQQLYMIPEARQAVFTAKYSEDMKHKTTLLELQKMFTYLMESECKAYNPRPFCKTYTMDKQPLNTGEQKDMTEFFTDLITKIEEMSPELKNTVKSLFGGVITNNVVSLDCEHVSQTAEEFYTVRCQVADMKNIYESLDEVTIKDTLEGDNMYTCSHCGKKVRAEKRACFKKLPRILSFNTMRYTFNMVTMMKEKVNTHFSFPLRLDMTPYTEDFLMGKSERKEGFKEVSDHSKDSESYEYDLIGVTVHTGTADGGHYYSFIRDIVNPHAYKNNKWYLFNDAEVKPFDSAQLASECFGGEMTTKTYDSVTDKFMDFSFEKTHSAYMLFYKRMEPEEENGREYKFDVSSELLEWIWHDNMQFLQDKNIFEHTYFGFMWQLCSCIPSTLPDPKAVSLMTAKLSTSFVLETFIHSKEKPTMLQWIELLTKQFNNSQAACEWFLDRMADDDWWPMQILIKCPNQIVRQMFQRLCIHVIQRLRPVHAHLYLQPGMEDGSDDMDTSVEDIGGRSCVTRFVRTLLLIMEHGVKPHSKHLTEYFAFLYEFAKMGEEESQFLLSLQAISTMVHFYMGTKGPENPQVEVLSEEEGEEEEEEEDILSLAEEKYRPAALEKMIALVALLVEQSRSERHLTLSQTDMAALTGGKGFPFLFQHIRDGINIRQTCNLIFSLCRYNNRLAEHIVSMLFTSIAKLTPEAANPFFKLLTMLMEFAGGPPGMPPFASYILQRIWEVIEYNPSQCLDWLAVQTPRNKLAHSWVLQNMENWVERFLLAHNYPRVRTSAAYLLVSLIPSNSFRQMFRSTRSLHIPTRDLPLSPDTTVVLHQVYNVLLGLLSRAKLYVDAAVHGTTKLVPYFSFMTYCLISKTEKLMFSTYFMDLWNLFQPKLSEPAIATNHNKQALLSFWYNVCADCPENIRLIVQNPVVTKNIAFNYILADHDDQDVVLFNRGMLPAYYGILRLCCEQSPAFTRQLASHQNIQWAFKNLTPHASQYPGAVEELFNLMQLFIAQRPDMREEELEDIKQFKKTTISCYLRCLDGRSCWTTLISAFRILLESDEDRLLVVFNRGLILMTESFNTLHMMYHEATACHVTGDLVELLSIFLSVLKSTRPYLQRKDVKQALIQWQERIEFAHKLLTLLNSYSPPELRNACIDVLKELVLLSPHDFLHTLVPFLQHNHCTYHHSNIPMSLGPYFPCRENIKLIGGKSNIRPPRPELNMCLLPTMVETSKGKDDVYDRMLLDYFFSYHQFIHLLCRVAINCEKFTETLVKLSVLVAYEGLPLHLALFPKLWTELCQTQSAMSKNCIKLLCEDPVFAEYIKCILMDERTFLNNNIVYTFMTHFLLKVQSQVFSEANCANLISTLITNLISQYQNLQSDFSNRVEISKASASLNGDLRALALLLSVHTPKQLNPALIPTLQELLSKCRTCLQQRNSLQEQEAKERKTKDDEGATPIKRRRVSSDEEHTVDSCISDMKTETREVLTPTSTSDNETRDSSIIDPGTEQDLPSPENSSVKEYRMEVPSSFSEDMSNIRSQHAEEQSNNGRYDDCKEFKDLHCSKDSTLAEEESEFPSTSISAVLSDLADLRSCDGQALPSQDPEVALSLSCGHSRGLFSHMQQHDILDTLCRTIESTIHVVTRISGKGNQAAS
In short: (§1)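 Using Biotin-Ahx-Ub-VS at 0.5 µM final for 1 h, DUBs were labelled in HEK293T lysate (495 µg per sample) that had first been treated in triplicate with fragment at 200 µM or vehicle for 3 h. NeutrAvidin enrichment, LysC and trypsin digestion and diaPASEF LC-MS/MS followed. Spectronaut label-free quantities were global-median-normalised. Values are average log2 fragment/vehicle ratios by unpaired t-test, using proteins with ≥2 unique peptides.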

USP36 = biological target: T1, USP36 (UniProt Q9P275)
T1 sequence (whole entry): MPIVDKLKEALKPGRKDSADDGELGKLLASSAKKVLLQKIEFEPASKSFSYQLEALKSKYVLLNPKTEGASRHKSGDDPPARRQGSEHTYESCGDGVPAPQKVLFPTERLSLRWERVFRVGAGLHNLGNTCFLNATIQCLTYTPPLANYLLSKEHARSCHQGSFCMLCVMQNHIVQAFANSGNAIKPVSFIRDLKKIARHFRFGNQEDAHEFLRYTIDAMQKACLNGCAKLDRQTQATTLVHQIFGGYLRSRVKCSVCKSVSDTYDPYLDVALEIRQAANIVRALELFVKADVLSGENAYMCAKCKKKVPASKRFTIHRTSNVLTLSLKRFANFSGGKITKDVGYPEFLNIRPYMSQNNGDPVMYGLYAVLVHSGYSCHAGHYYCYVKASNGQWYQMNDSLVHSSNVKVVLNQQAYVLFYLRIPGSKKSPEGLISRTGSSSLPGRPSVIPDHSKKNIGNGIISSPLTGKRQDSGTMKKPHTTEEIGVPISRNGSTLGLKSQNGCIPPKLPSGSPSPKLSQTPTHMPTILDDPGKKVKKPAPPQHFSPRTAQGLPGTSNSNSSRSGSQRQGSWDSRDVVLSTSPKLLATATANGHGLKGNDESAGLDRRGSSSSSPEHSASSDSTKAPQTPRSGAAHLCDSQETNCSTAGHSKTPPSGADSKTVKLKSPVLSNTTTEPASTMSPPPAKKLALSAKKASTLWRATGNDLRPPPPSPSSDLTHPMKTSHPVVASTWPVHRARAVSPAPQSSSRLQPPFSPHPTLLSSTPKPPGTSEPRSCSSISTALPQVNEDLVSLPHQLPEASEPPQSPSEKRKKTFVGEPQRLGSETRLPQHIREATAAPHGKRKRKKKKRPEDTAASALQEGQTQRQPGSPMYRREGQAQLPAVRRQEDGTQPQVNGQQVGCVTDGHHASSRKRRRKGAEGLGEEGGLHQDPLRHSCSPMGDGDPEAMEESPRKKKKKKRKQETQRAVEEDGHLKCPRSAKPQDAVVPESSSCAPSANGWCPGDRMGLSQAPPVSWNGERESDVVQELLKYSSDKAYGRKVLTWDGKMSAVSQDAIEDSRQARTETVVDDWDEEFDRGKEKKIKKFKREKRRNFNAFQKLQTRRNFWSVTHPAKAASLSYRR
In short: as §1

USP38 = biological target: T2, USP38 (UniProt Q8NB14)
T2 sequence (whole entry): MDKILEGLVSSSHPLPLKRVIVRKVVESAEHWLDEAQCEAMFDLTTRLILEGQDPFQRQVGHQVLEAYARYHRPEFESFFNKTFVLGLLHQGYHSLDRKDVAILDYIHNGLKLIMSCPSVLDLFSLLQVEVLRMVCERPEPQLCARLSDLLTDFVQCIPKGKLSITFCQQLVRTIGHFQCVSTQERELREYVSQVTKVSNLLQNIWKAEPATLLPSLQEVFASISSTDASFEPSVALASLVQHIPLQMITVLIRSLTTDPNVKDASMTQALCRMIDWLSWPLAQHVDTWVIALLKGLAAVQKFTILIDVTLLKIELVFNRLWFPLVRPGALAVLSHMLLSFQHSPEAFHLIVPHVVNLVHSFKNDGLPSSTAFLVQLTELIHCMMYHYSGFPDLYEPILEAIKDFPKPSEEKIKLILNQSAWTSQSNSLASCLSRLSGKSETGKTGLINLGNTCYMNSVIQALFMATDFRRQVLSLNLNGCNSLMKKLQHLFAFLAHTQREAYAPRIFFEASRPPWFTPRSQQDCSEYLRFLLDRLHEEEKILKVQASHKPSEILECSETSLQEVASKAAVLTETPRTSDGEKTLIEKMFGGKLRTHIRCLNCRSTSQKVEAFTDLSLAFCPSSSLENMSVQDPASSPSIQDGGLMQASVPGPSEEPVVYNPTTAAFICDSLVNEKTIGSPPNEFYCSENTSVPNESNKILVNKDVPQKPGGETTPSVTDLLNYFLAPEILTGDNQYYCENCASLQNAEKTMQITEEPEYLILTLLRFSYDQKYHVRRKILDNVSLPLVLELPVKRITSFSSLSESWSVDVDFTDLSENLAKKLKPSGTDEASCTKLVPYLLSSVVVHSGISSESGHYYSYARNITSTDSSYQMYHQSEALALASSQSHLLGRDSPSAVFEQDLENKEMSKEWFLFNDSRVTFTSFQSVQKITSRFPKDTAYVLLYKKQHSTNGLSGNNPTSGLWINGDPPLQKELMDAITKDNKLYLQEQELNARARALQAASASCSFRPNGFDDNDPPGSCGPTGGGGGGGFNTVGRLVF
In short: as §1

USP39 = biological target: T3, USP39 (UniProt Q53GS9)
T3 sequence (whole entry): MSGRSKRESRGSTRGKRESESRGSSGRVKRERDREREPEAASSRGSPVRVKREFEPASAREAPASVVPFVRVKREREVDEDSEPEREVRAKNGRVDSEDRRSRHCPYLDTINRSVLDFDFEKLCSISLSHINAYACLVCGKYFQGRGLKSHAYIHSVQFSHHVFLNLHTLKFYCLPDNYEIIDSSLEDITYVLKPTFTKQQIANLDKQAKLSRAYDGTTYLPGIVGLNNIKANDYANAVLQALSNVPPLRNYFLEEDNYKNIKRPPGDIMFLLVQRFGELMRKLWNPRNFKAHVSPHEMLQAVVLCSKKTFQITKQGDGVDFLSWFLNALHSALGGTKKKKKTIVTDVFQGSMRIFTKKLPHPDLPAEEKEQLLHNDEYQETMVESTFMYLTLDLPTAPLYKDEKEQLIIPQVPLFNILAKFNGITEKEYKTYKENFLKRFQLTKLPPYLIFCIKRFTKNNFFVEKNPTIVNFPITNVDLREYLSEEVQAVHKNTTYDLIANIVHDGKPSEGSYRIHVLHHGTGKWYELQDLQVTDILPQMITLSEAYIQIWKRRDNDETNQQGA
In short: as §1

USP4 = biological target: T4, USP4 (UniProt Q13107)
T4 sequence (whole entry): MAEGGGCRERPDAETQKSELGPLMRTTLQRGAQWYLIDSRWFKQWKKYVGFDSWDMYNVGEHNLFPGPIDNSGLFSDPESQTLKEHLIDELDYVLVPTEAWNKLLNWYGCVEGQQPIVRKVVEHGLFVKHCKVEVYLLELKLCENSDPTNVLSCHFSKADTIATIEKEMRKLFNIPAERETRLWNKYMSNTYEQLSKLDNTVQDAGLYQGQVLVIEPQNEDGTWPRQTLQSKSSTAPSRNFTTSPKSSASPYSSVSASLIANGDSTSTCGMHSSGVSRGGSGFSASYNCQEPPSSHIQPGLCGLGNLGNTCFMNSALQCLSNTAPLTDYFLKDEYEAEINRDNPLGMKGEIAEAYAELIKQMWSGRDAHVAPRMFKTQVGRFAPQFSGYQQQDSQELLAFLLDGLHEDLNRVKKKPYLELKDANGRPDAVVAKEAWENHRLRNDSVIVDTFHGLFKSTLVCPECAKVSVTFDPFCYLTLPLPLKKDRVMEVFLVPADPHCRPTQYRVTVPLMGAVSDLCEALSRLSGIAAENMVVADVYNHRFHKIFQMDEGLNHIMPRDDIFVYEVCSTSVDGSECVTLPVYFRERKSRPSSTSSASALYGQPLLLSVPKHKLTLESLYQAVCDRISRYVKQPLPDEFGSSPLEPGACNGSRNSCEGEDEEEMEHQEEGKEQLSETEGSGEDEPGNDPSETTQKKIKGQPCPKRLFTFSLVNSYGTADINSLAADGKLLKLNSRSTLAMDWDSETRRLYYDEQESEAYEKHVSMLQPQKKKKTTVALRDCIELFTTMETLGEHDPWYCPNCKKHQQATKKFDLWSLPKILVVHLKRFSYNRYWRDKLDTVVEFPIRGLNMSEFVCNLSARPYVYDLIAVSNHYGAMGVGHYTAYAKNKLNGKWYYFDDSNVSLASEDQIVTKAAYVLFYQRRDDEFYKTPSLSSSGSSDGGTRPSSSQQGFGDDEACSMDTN
In short: as §1

Measured: log2 ratio of Biotin-Ahx-Ub-VS probe labelling

CC(NC(=O)CCl)c1noc(Cc2ccccc2)n1 (stereo not given)
inactive: USP34 -0.0517 | USP36 -0.338 | USP38 -0.21 | USP39 -0.245 | USP4 -0.142
